Data reported in PubChem BioAssay AID1159580 (chemical genetic matrix, 2015).
Among all 5,500 compounds or so, about 2,000 (36%) were called active. Roughly 18% stayed inconclusive and do not appear here. No stated cut-off is given here; in the data, active means normalized growth mostly below about 0.91 (no sharp cut-off); inconclusive means no clear call, values can overlap the other calls; inactive means mostly above about 0.92. Some of the results follow.

Assay: chemical genetic growth profiling, strain panel (AID 1159580);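 further: tested at 20 µM; growth read once vehicle control cultures reached saturation at 30 °C; 1 = growth at the plate median or of vehicle wells; lower values mean less growth of the strain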
Settings: growth OD

Measured: normalized growth

CCCCCCCCCCC[C@@H](C[C@H]1OC(=O)[C@H]1CCCCCC)OC(=O)[C@@H](CC(C)C)NC=O
inactive: S. cerevisiae deletion strains, locus YJR043C, strain POL32, hits give low values 1.03 | S. cerevisiae deletion strains, locus YJR075W, strain HOC1, hits give low values 1.06 | S. cerevisiae deletion strains, locus YKL009W, strain mrt4, hits give low values 0.996 | S. cerevisiae deletion strains, locus YKL068W, hits give low values 1 | S. cerevisiae deletion strains, locus YKL085W, strain MDH1 (second series), hits give low values 1.02 | S. cerevisiae deletion strains, locus YKL085W, strain MDH1, hits give low values 1.02 | S. cerevisiae deletion strains, locus YKL160W, strain elf1, hits give low values 0.988 | S. cerevisiae deletion strains, locus YKL190W, strain CNB1, hits give low values 1.03 | S. cerevisiae deletion strains, locus YKR001C, strain vps1, hits give low values 1.03 | S. cerevisiae deletion strains, locus YKR026C, strain gcn3, hits give low values 1.03 | S. cerevisiae deletion strains, locus YKR091W, strain srl3, hits give low values 1.05 | S. cerevisiae deletion strains, locus YLL001W, strain dnm1, hits give low values 1.04 | S. cerevisiae deletion strains, locus YLL026W, hits give low values 0.997 | S. cerevisiae deletion strains, locus YLL041C, strain sdh2, hits give low values 1.03 | S. cerevisiae deletion strains, locus YLR027C, strain aat2, hits give low values 1.03 | S. cerevisiae deletion strains, locus YLR039C, strain RIC1, hits give low values 1.03 | S. cerevisiae deletion strains, locus YLR058C, strain SHM2, hits give low values 1.04 | S. cerevisiae deletion strains, locus YLR102C, strain apc9, hits give low values 1.01 | S. cerevisiae deletion strains, locus YLR221C, strain rsa3, hits give low values 1.03 | S. cerevisiae deletion strains, locus YLR258W, strain gsy2, hits give low values 1.03 | S. cerevisiae deletion strains, locus YLR262C, strain YPT6 (second series), hits give low values 1.1 | S. cerevisiae deletion strains, locus YLR262C, strain YPT6, hits give low values 1.07 | S. cerevisiae deletion strains, locus YLR268W, strain sec22, hits give low values 1.02 | S. cerevisiae deletion strains, locus YLR320W, strain mms22, hits give low values 1.05 | S. cerevisiae deletion strains, locus YLR330W, strain CHS5, hits give low values 1.03 | S. cerevisiae deletion strains, locus YLR342W, strain FKS1 (second series), hits give low values 1.02 | S. cerevisiae deletion strains, locus YLR342W, strain FKS1, hits give low values 1.01 | S. cerevisiae deletion strains, locus YLR357W, strain rsc2, hits give low values 1.09 | S. cerevisiae deletion strains, locus YLR370C, strain arc18, hits give low values 1.03 | S. cerevisiae deletion strains, locus YLR371W, strain rom2, hits give low values 1.01 | S. cerevisiae deletion strains, locus YLR384C, strain iki3, hits give low values 1.03 | S. cerevisiae deletion strains, locus YLR418C, strain cdc73, hits give low values 1.03 | S. cerevisiae deletion strains, locus YML016C, strain PPZ1, hits give low values 1.04 | S. cerevisiae deletion strains, locus YML032C, strain rad52, hits give low values 1.04 | S. cerevisiae deletion strains, locus YML120C, strain ndi1, hits give low values 1.02 | S. cerevisiae deletion strains, locus YML124C, strain tub3, hits give low values 1.01 | S. cerevisiae deletion strains, locus YMR058W, strain fet3, hits give low values 1.06 | S. cerevisiae deletion strains, locus YMR078C, strain ctf18, hits give low values 1.03 | S. cerevisiae deletion strains, locus YMR125W, strain sto1, hits give low values 1.05 | S. cerevisiae deletion strains, locus YMR129W, hits give low values 1.02 | S. cerevisiae deletion strains, locus YMR205C, strain PFK2, hits give low values 1.02 | S. cerevisiae deletion strains, locus YMR223W, strain ubp8, hits give low values 1.03 | S. cerevisiae deletion strains, locus YMR231W, strain pep5, hits give low values 1.05 | S. cerevisiae deletion strains, locus YMR263W, strain SAP30, hits give low values 1.04 | S. cerevisiae deletion strains, locus YMR307W, strain GAS1, hits give low values 1.05 | S. cerevisiae deletion strains, locus YNL067W, strain RPL9B, hits give low values 1.04 | S. cerevisiae deletion strains, locus YNL071W, strain lat1, hits give low values 1.02 | S. cerevisiae deletion strains, locus YNL128W, strain TEP1, hits give low values 1.02 | S. cerevisiae deletion strains, locus YNL153C, strain GIM3, hits give low values 1.04 | S. cerevisiae deletion strains, locus YNL209W, strain ssb2, hits give low values 1.06 | S. cerevisiae deletion strains, locus YNL233W, strain BNI4, hits give low values 1.03 | S. cerevisiae deletion strains, locus YNL248C, strain rpa49, hits give low values 1.06 | S. cerevisiae deletion strains, locus YNL250W, strain rad50, hits give low values 1.03 | S. cerevisiae deletion strains, locus YNL271C, strain bni1, hits give low values 1.02 | S. cerevisiae deletion strains, locus YNL298W, strain CLA4, hits give low values 1.03 | S. cerevisiae deletion strains, locus YNL307C, strain MCK1, hits give low values 1.03 | S. cerevisiae deletion strains, locus YNL322C, strain KRE1 (second series), hits give low values 1.03 | S. cerevisiae deletion strains, locus YNL322C, strain KRE1, hits give low values 1.04 | S. cerevisiae deletion strains, locus YNR049C, strain mso1, hits give low values 1.04 | S. cerevisiae deletion strains, locus YNR052C, strain pop2, hits give low values 1.03 | S. cerevisiae deletion strains, locus YOL006C, strain TOP1, hits give low values 1.08 | S. cerevisiae deletion strains, locus YOL012C, strain htz1 1.37 | S. cerevisiae deletion strains, locus YOL147C, strain pex11, hits give low values 1.02 | S. cerevisiae deletion strains, locus YOR001W, strain rrp6, hits give low values 1.03 | S. cerevisiae deletion strains, locus YOR061W, strain CKA2, hits give low values 1.03 | S. cerevisiae deletion strains, locus YOR069W, strain VPS5, hits give low values 1.02 | S. cerevisiae deletion strains, locus YOR070C, strain gyp1, hits give low values 1.04 | S. cerevisiae deletion strains, locus YOR080W, strain dia2, hits give low values 0.999 | S. cerevisiae deletion strains, locus YOR083W, strain WHI5, hits give low values 1.04 | S. cerevisiae deletion strains, locus YOR106W, strain vam3, hits give low values 1.03 | S. cerevisiae deletion strains, locus YOR136W, strain idh2, hits give low values 1.03 | S. cerevisiae deletion strains, locus YOR144C, strain elg1, hits give low values 1.02 | S. cerevisiae deletion strains, locus YOR184W, strain ser1, hits give low values 1 | S. cerevisiae deletion strains, locus YOR265W, strain rbl2, hits give low values 1.05 | S. cerevisiae deletion strains, locus YOR270C, strain vph1, hits give low values 1.11 | S. cerevisiae deletion strains, locus YOR290C, strain snf2, hits give low values 1.05 | S. cerevisiae deletion strains, locus YOR316C, strain cot1, hits give low values 1.01 | S. cerevisiae deletion strains, locus YPL051W, strain arl3, hits give low values 1.06 | S. cerevisiae deletion strains, locus YPL055C, strain LGE1, hits give low values 1.04 | S. cerevisiae deletion strains, locus YPL078C, strain atp4, hits give low values 1.08 | S. cerevisiae deletion strains, locus YPL106C, strain sse1, hits give low values 1.05 | S. cerevisiae deletion strains, locus YPL240C, strain hsp82, hits give low values 1.02 | S. cerevisiae deletion strains, locus YPL241C, strain CIN2, hits give low values 1.03 | S. cerevisiae deletion strains, locus YPR119W, strain clb2, hits give low values 0.996 | S. cerevisiae deletion strains, locus YPR141C, strain kar3, hits give low values 1.02 | S. cerevisiae deletion strains, locus YPR163C, strain tif3, hits give low values 1.03 | S. cerevisiae deletion strains, locus YPR167C, strain met16, hits give low values 1.01 | S. cerevisiae deletion strains, strain wtn01, hits give low values 1.01 | S. cerevisiae strains, strain wild type, hits give low values 1.04
